D1 allo mod: D1 CRE-luciferase signal change, two-sided – cell-based, HEK293 D1, dopamine EC30, D1 allosteric modulator project, primary screen | D(1A) dopamine receptor (Homo sapiens), P21728 | B-score at 10 µM | dopamine EC30 potentiation; actives deviate in either direction | 58,000 tested, 5.9% active | AID 641, 2007;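 active = luminescence count or its row- and column-corrected plate score outside the 99.7% band of the plate's sample wells, on either side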
Target sequence (P21728 whole entry, looked up): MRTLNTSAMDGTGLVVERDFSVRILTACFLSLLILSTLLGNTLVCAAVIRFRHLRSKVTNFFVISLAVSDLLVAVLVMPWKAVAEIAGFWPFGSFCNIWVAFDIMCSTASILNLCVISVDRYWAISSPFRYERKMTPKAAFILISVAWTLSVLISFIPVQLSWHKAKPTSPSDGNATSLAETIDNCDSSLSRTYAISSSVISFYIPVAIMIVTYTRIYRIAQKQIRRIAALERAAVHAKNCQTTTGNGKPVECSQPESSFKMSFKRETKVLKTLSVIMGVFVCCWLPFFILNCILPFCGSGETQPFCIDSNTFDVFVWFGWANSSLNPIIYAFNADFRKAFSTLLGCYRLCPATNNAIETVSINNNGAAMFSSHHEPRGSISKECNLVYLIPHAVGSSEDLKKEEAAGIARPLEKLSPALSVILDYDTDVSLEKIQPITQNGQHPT
hDAT+cocaine: changed hDAT dopamine uptake under cocaine IC80, either direction, primary screen, cocaine antagonist project, cell-based, LLC-PK1 hDAT, [14C]-dopamine uptake, MLSMR. Sodium-dependent dopamine transporter (Homo sapiens), Q01959. LLC-PK1 hDAT cells, [14C]-dopamine uptake with cocaine IC80; actives deviate in either direction. B-score at 10 µM. 110,000 tested, 1.3% active;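 active = Z score or B-score, a plate-position-corrected score, falls beyond the plate's 99.7% confidence bounds, in either direction; inactive = both scores lie inside the 99.7% bounds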
CYP2C9 inhib: blockers of cytochrome P450 2C9 activity – biochemical, luminescence, ADME assay, primary screen; CYP2C9 Supersomes, luciferin-H conversion; 96,000 tested, 20% active; inhibition, % at 5 µM; P11712;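 active = blocking of liver enzyme CYP2C9 beyond about 50% at 5 µM, limit read from the data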
CYP2C19 act: human CYP2C19 activators, primary screen, biochemical, luminescence; 96,000 tested, under 10 active; Cytochrome P450 2C19 (Homo sapiens), P33261; recombinant CYP2C19, luciferin-H EGE luminescence; hits give high values; 0 = fully inhibited enzyme, 1 = untreated enzyme; AID 1025, 2008; activation factor at 5 µM;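 active = activation factor of at least 2 at 5 µM in the primary screen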
CYP2C19 inh: blockers of cytochrome P450 2C19 activity – biochemical, luminescence, ADME assay, primary screen; CYP2C19 Supersomes, luciferin-H EGE luminescence, 30 min; inhibition, % at 5 µM; 96,000 tested, 21% active;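 active = CYP2C19 inhibition above a set limit at 5 µM in the primary screen, cut at about 50% in these data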
CYP2C9 act: human CYP2C9 activators, primary screen, biochemical, luminescence. Cytochrome P450 2C9 (Homo sapiens), P11712. recombinant CYP2C9, luciferin-H conversion; hits give high values; factor 1 = untreated enzyme, 0 = blocked. activation factor at 5 µM. 96,000 tested, 1.4% active;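 active = activation factor of 2 or more for CYP2C9 at a 5 µM dose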
Large screens that a line does not name were inactive. Only some compounds are listed: those with a hit (about 28% of all), similar ones and a draw of the others.

CCOC(=O)C(=CNc1cccc(C)c1C)C(=O)OCC	hDAT+cocaine 6.1 (no result: D1 allo mod, CYP2C9 inhib, CYP2C19 act, CYP2C19 inh, CYP2C9 act)
Cc1cccc(CCNC(=O)CCc2nc(-c3ccccc3F)no2)c1	CYP2C9 inhib 82.2, CYP2C19 inh 91.5
c1ccc(-c2nnc(N3CCN(c4ccccn4)CC3)c3ccccc23)cc1	CYP2C19 inh 67.5
COCCSc1ccccc1C(=O)N1CCN(Cc2ccc3c(c2)OCO3)CC1	none
COC(=O)c1c(C)[nH]c(C)c1-c1ccc(C)cc1	CYP2C19 inh 82 (no result: D1 allo mod)
Cc1cc(NC(=O)COC(=O)c2cccc(S(=O)(=O)N3CCOCC3)c2)no1	none
CCCc1nnc(NC(=O)CCC(=O)N2CCN(c3ccccn3)CC2)s1	none (no result: D1 allo mod)
COCCCNC(=O)CC(NS(=O)(=O)c1ccc(Cl)cc1)c1ccc(OC)cc1 (stereo not given)	CYP2C19 inh 55 (no result: D1 allo mod)
CCC(C)(C)NC(=O)CN(CC1CCCO1)C(=O)CCC(=O)Nc1nccs1 (stereo not given)	none
CCCCCOC(=O)C1=C(C)Nc2ncnn2C1c1cccs1 (stereo not given)	CYP2C19 inh 78.3 (no result: D1 allo mod)
CCC(C)n1cnc2c(c1=O)c1nc3ccccc3nc1n2Cc1ccccc1OC (stereo not given)	CYP2C9 inhib 69
CC(C)NS(=O)(=O)c1ccc(CCC(=O)O)cc1	none
COc1cccc(C(=O)CSc2nnnn2C)c1	CYP2C19 inh 72
COC(=O)c1cc(Br)c(=O)n(Cc2ccc3c(c2)OCO3)c1	CYP2C9 inhib 79.9, CYP2C19 inh 87.2
CCn1c(SCc2cc(=O)[nH]c3ccccc23)nc2c1c(=O)n(C)c(=O)n2C	none (no result: hDAT+cocaine, CYP2C9 inhib, CYP2C19 act, CYP2C19 inh, CYP2C9 act)
O=C(CSc1nnnn1-c1ccc2c(c1)OCCO2)OC1CCCCC1	CYP2C19 inh 66 (no result: D1 allo mod)
COc1ccc(N2CCN(C(=O)CSc3ccccc3N)CC2)cc1	CYP2C9 inhib 68.6, CYP2C19 inh 58.0
CNS(=O)(=O)c1cccc(C(=O)OCC(=O)C23CC4CC(CC(C4)C2)C3)c1	none (no result: D1 allo mod)
Cn1c(N)c(C#N)c2c(c1=S)CSC(C)(C)C2	hDAT+cocaine -7.8 (no result: D1 allo mod)
Cc1cc(NC(=O)c2ccccc2Cl)c(C(C)C)cc1O	CYP2C19 inh 65, CYP2C9 act 3.1 (no result: D1 allo mod)
CCOC(=O)c1oc2ccc(S(=O)(=O)n3nc(-c4ccc(C)cc4)cc3N)cc2c1C	CYP2C9 inhib 96.4 (no result: D1 allo mod)
CN(C)CCCN1c2ccccc2Sc2ccc(Cl)cc21	none (no result: D1 allo mod, CYP2C9 inhib, CYP2C19 act, CYP2C19 inh, CYP2C9 act)
c1ccc(CCc2nn3c(C4COc5ccccc5O4)nnc3s2)cc1 (stereo not given)	none
COCCn1nnnc1C(CC(C)C)N1CCN(C(=O)c2ccco2)CC1 (stereo not given)	none
O=C(O)Cc1ccc2c(c1)N(S(=O)(=O)c1cccc(C(F)(F)F)c1)CC(C(=O)O)O2 (stereo not given)	none (no result: D1 allo mod)
CCN(CC)C(=O)c1c(NC(=O)c2ccccc2)sc(C)c1C	CYP2C19 inh 73 (no result: D1 allo mod)
O=C(NCCC1=CCCCC1)C1CCN(S(=O)(=O)N2CCOCC2)CC1	none
CC(OC(=O)CCc1nc2ccccc2c(=O)[nH]1)C(=O)NCc1ccc2c(c1)OCO2 (stereo not given)	none (no result: hDAT+cocaine, CYP2C9 inhib, CYP2C19 act, CYP2C19 inh, CYP2C9 act)
CCNc1nc(Oc2ccc(C(=O)OC)cc2)nc(N(C)C)n1	none (no result: CYP2C9 inhib, CYP2C19 act, CYP2C19 inh, CYP2C9 act)
CCCN1C(=O)C(O)(CC(=O)c2cccc(OC)c2)c2ccccc21 (stereo not given)	CYP2C19 inh 87.1
COc1ccc(Cc2c(O)nc(SC)n(C(C)=O)c2=O)cc1	CYP2C19 inh 52.8
CC1=C(C(=O)Nc2ccccc2)C(c2ccncc2)C(C#N)=C(SCC(=O)NC2CC2)N1 (stereo not given)	CYP2C9 inhib 77, CYP2C19 inh 85
O=C(NCc1ccco1)c1ccc(COCC(F)(F)C(F)F)cc1	none
COC(=O)c1sccc1NC(=O)CSc1cc(Cl)ccc1Cl	none (no result: D1 allo mod)
O=C(COc1ccc(N2CC(C(=O)O)CC2=O)cc1)Nc1cccc(C(F)(F)F)c1 (stereo not given)	none
N#C/C(=C\c1ccc(Cl)cc1Cl)c1n[nH]c(Cn2cncn2)n1	CYP2C9 inhib 78, CYP2C19 inh 61 (no result: D1 allo mod)
O=C(CCn1c(=O)sc2ccccc21)NCCCn1ccnc1	none (no result: CYP2C9 inhib, CYP2C19 act, CYP2C19 inh, CYP2C9 act)
Cc1ccc(-c2nnc(N3CCN(C(=O)COc4ccccc4)CC3)c3ccccc23)cc1	CYP2C9 inhib 86.8, CYP2C19 inh 79.3 (no result: D1 allo mod)
O=C1c2ccccc2C(O)(c2ncc[nH]2)N1CCc1ccccc1 (stereo not given)	CYP2C19 inh 91.9 (no result: D1 allo mod)
COC(=O)C1CCN(C(=O)COc2cc3sc(C)nc3c3sccc23)CC1	none
CC(C)OC(=O)C1C2C=CC3(CN(C(C)c4ccc(Br)cc4)C(=O)C13)O2 (stereo not given)	CYP2C19 inh 83.0
COc1ccc(C2(CNC(=O)Cc3ccccc3)CCCC2)cc1OC	CYP2C19 inh 61.9 (no result: D1 allo mod)
Cn1c2ccc(F)cc2c2ncn(Cc3ccco3)c(=O)c21	CYP2C9 inhib 61.1, CYP2C19 inh 50.7 (no result: D1 allo mod)
O=C(CCn1c(=O)sc2ccccc21)NCc1ccc2c(c1)OCO2	none (no result: CYP2C9 inhib, CYP2C19 act, CYP2C19 inh, CYP2C9 act)
COCCNC(=O)Cc1ccc(Br)cc1	CYP2C19 inh 55.5 (no result: hDAT+cocaine)
O=C(NCc1cccs1)C1CCN(C(=O)NCc2ccccc2)CC1	none (no result: D1 allo mod, CYP2C9 inhib, CYP2C19 act, CYP2C19 inh, CYP2C9 act)
CCOC(=O)C1CCN(C(=O)CSc2ccccc2)CC1	CYP2C19 inh 64
COc1ccc(N2CC(C(=O)Nc3ccc(F)cc3F)CC2=O)cc1 (stereo not given)	none
CCOC(=O)N1CCN(C(=O)CN(c2ccc(OCc3ccccc3)cc2)S(C)(=O)=O)CC1	none
COc1cccc2c1OC[C@@H](CO)[C@H]2N(C)C(=O)Nc1ccc(Cl)cc1Cl	none (no result: D1 allo mod, hDAT+cocaine)
CCOc1ccc2nc(SCC(=O)N3CCCCCC3)c(C#N)cc2c1	CYP2C9 inhib 68.7
COCCn1c(SCC(=O)Nc2ncc(C)s2)nc2sc3c(c2c1=O)CCC3	CYP2C9 inhib 52
Cc1[nH]c2ccccc2c1Cc1nnc(SCCC#N)o1	none (no result: D1 allo mod, CYP2C9 inhib, CYP2C19 act, CYP2C19 inh, CYP2C9 act)
Clc1ccc(OCc2nc(-c3ccncc3)no2)cc1	CYP2C9 inhib 94.6, CYP2C19 inh 95.4 (no result: D1 allo mod)
CC1=C(C(=O)OC(C)C)C(c2c[nH]c3ccccc23)n2ncnc2N1 (stereo not given)	CYP2C19 inh 60.7
Clc1ccc(Oc2cccc(/C=N/n3cnnc3)c2)cc1	CYP2C9 inhib 65.5, CYP2C19 inh 90.8
COc1cc(C2Nn3c(nnc3-c3ccccc3OC)S2)ccc1O (stereo not given)	none (no result: D1 allo mod, CYP2C9 inhib, CYP2C19 act, CYP2C19 inh, CYP2C9 act)
Cn1c(SCC(=O)Nc2nccs2)nnc1-c1ccc(S(=O)(=O)N2CCCC2)cc1	none (no result: D1 allo mod)
CC(=O)N=C1SC2CS(=O)(=O)CC2N1c1cccc(Cl)c1Cl (stereo not given)	CYP2C9 inhib 66 (no result: D1 allo mod)
CC(C)CCNC(=O)C1CC(c2ccccc2C(F)(F)F)=NO1 (stereo not given)	none (no result: D1 allo mod, CYP2C9 inhib, CYP2C19 act, CYP2C19 inh, CYP2C9 act)
CCC(C)(C)n1nnnc1C(c1ccc2ncccc2c1)N1CCCCCC1 (stereo not given)	none (no result: D1 allo mod, CYP2C9 inhib, CYP2C19 act, CYP2C19 inh, CYP2C9 act)
Cc1nc2ccccc2c(=O)n1C1CCCCCC1	CYP2C19 inh 58
